Compound activity deposited in PubChem BioAssay by several laboratories.
EWS-Fli block = inhibitors of EWS/Fli oncoprotein transcriptional activity; A673 NR0B1-luciferase reporter, viability-normalised; AID 651661; 350,000 compounds, 0.67% hits; inhibition, % at 12.6 µM;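 active = mean inhibition of at least 50% after viability correction, with every replicate also passing that limit; inconclusive = mean reaches 50% but only one of two replicates passes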;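 also: firefly luciferase signal divided by Alamar Blue viability fluorescence both relative to DMSO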
LMP1 NFkB inh = inhibitors of Epstein-Barr LMP1-induced NF-kappaB reporter; LMP1-induced NF-kappaB luciferase reporter cells, luminescence; inhibition, % at 12.5 µM; 350,000 compounds, 0.69% hits; in the data active = inhibition above about 41%; inconclusive = no clear call, values can overlap the other calls;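 also: 0% = neutral control wells and 100% = reference inhibitor control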
TROY NFkB inh = inhibitors of TROY-dependent NF-kB signaling; Q293 LMP1-TROYcd NF-kB luciferase reporter, 4 h; inhibition, % at 10 µM; 360,000 compounds, 0.98% hits; AID 1347056;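 active = compounds whose plate-normalised and pattern-corrected inhibition of the luciferase reporter signal at the single screening dose is 50% or more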
TWEAK-Fn14 inh = blocks TWEAK-Fn14 interaction in a reporter cell assay; 360,000 compounds, 2% hits; inhibition, % at 10 µM; TWEAK-stimulated Fn14 reporter cells, luciferase luminescence, 8 h; in the data active = inhibition above about 50%
LGR2 antag = inhibitors of bursicon-induced Drosophila LGR2 receptor cAMP signaling | inhibition, % at 9.99 µM | HEK293 LGR2, CRE-luciferase, bursicon-stimulated, 4 h | AID 720647 | 380,000 compounds, 0.35% hits;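 active = drop in luminescence signal, shown as inhibition above about 50% in the replicate tests, limit read from the data, passing the limit was not always enough; inconclusive = probably only some replicates passing the limit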;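 also: agonist challenge used bursicon conditioned medium at about half maximal strength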
Numbers without * were called inactive; ? = inconclusive; / = no result given. The list is not random: actives were taken first. Their share in the collection is about 2.6%.

SMILES	EWS-Fli block	LMP1 NFkB inh	TROY NFkB inh	TWEAK-Fn14 inh	LGR2 antag
CN1C[C@@H]2[C@H](c3ccccc31)[C@@H](CO)N2C(=O)c1ccccn1	-6	/	/	/	11
N/C(=N\NC(=O)Nc1ccc(Cl)cc1)c1ccccn1	-54	-9	64*	31	-64
Cc1nc2c(-c3ccc(Cl)cc3)cnn2c(N)c1-c1ccc(F)cc1	1	-57	80*	95*	3
O=C1N[C@@H](c2ccccc2)COC(=O)[C@@H](Cc2ccc(F)cc2)CC/C=C/C[C@@H]1CC(=O)N(CCO)Cc1ccccc1	4	-6	18	60*	5
COc1cc(NC(=S)Nc2ccc3c(c2)OCCO3)cc(OC)c1OC	-30	7	57*	36	-90
COc1ccc(NC(=O)c2cc3c(-c4ccc(OC)c(OC)c4)nn(C)c3s2)cc1OC	/	13	-50	58*	/
Cc1[nH]c2ccccc2c1/C=N/NC(=O)C1CC1(c1ccccc1)c1ccccc1 (stereo not drawn)	/	-26	24	66*	-8
COc1cccc(S(=O)(=O)N(C)C[C@@H]2Oc3cc(C4=CCCC4)ccc3S(=O)(=O)N([C@@H](C)CO)C[C@@H]2C)c1	23	/	/	/	4
Cn1c(N)c(C(=O)CSc2nn(-c3ccc(F)cc3)c(=S)s2)c(=O)n(C)c1=O	15	11	47	60*	-4
CCc1ccc(-c2nc(CSCC(=O)N3CCN(c4ncccn4)CC3)c(C)o2)cc1	82*	8	79*	51*	4
O=C(COc1ccccc1)Nc1cccc(-c2nc3cc4ccccc4cc3[nH]2)c1	/	-52	7	77*	/
Cc1cc(C(C)(C)C)cc(S(=O)(=O)NCCO)c1C	/	0	/	85*	/
CCCc1nnc(NC(=O)CS(=O)(=O)c2ccc(C)cc2)s1	8	-3	-17	-2	-7
CN(C(=O)CN1C(=O)S/C(=C\c2ccccc2Cl)C1=O)C1CCS(=O)(=O)C1 (stereo not drawn)	5	-6	-11	58*	3
CCc1cc(C(=O)N2CCN(c3ncc(C(F)(F)F)cc3Cl)CC2)sc1C	10	-2	35	56*	12
CCOC(=O)/C(=C/C=C1\Sc2cc(C)c(C)cc2N1CC)C(C)=O	3	2	4	8	21
CC[C@@]1(C(=O)OC)N[C@H](CN(C)S(=O)(=O)c2ccc(C(F)(F)F)cc2)[C@@H]2C(=O)N(C)C(=O)[C@@H]21	-1	-3	17	83*	-6
O=C(C1CCCC1)N1CCCCN2[C@H](CO)[C@@H](c3ccc(C#CC4CC4)cc3)[C@@H]2C1	-11	/	/	/	/
O=C(N/N=C/c1ccc(Cl)cc1)c1n[nH]c2c1CCCC2	35	0	-29	-3	-74
C=C(C)COc1ccc(-c2[nH]ncc2-c2ccc(OC)c(OC)c2)c(O)c1	/	26	38	43	/
COc1ccc(C(=O)Nc2ccc(N3CCCC3)cc2)cc1	/	11	-41	-50	/
CC(=O)N(C)C[C@@H]1Oc2ncc(C#CC(C)(C)O)cc2C(=O)N([C@H](C)CO)C[C@H]1C	-15	/	/	/	-19
O=C(NNS(=O)(=O)c1ccc(F)cc1)c1ccc(S(=O)(=O)N2CCCCC2)cc1	/	5	-14	2	0
CCOc1ccc(-c2onc(C(F)(F)F)c2-c2cscn2)c(O)c1	10	2	16	-2	10
Oc1c(C(Nc2cccc(C(F)(F)F)c2)c2ccncc2)ccc2cccnc12 (stereo not drawn)	15	53*	-28	52*	20
SMILES	EWS-Fli block	LMP1 NFkB inh	TROY NFkB inh	TWEAK-Fn14 inh	LGR2 antag
CN(CCOc1ccc(Cl)cc1)C(=O)c1cccc(S(=O)(=O)N2CCN(c3ccccc3)CC2)c1	13	18	30	50*	6
Cc1ccc(OCC(=O)c2c(O)c3ccccc3oc2=O)cc1C	/	-3	62*	7	/
CCc1cccc(OCC(=O)Nc2ccc(C)c(S(=O)(=O)N3CCCCCC3)c2)c1	4	23	39	50*	-75
O=C(N[C@H]1CC[C@H](CCNS(=O)(=O)c2ccccc2Cl)O[C@@H]1CO)c1ccc(F)cc1	7	/	/	/	4
Clc1ccc(OCc2nn3c(-c4ccco4)nnc3s2)c(Cl)c1	/	2	69*	47	/
CCOc1ccc(NC(=O)NCCCN2CCCC2)cc1	/	-6	-7	90*	-7
CO[C@@H]1CN(C)C(=O)c2cc(NS(=O)(=O)CC(F)(F)F)ccc2OC[C@H](C)N(Cc2ccccn2)C[C@H]1C	5	/	/	/	7
COc1cc(/C=C/C(=O)c2ccc3c(c2)OCCO3)cc(Br)c1OCC(=O)N(C)C	61*	28	33	83*	60*
O=C(Cc1ccccn1)c1ccccc1	-17	-1	3	7	-6
CN(C)C(=O)c1ccc(NC(=O)c2cccc(S(=O)(=O)N3CCCc4ccccc43)c2)cc1	20	10	37	19	-7
COC(=O)c1sccc1N/N=C/c1cccc(Oc2ccccc2)c1	-44	-24	71*	53*	20
O=C(Nc1cc(Sc2ccccn2)cc([N+](=O)[O-])c1)c1ccc(Cl)cc1	/	-13	17	65*	/
C[C@H]1CCCCO[C@@H](CN(C)C(=O)c2ccncc2)[C@@H](C)CN([C@@H](C)CO)C(=O)c2cc(NC(=O)c3ccncc3)ccc2O1	/	/	/	/	-16
CC(C)CC1(C(=O)NCCN2CCOCC2)C=CCN1C(=O)c1ccccc1 (stereo not drawn)	1	1	-26	6	-23
CC[C@H](C)C(C(=O)N1CCN(C(=O)OC(C)(C)C)CC1)n1cc(C(CC(C)C)NC(=O)OC(C)(C)C)nn1 (stereo partly drawn)	-5	-5	-10	-9	11
CC(=O)c1ccc(-n2c(C)c(C(C)=O)c3cc(O)ccc32)cc1	-13	22	13	43	13
Cc1ncc([N+](=O)[O-])n1Cc1cccc(F)c1	11	1	19	70*	13
COc1ccc(C(C)(C)C)cc1NC(=O)CCNC(=O)c1ccco1	10	10	4	91*	0
CNC[C@H]1Oc2c(N)cccc2C(=O)N([C@H](C)CO)C[C@@H]1C	4	/	/	/	-1
C[C@@H]1CCCCO[C@H](CN(C)C(=O)Nc2ccccc2)[C@@H](C)CN([C@H](C)CO)C(=O)c2cc(NS(=O)(=O)c3ccccc3)ccc2O1	-9	/	/	/	-2
COC(=O)C[C@H]1C=C[C@H](NC(=O)Nc2ccc(C(F)(F)F)cc2)[C@H](CO)O1	-44	/	/	/	25
C[C@H](CO)N1C[C@H](C)[C@H](CN(C)Cc2ccc(C(=O)O)cc2)OCCCC[C@H](C)Oc2ccc(NC(=O)Cc3ccccc3)cc2C1=O	?	/	/	/	2
